H9c2 protect = protects H9c2 cardiomyocytes from peroxide injury. H2O2 injury protection, ATPLite, 2 h. protection from H2O2 cell death, % at 20 µM. 360,000 tested, 0.63% active;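 active = compounds giving at least 50% protection of heart cells from peroxide-induced death in the single-dose screen, raw or plate-pattern-corrected value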;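 also: 0% = DMSO wells with peroxide and 100% = DMSO wells without peroxide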
FAS TE block = inhibitors of human fatty acid synthase thioesterase domain; recombinant FAS-TE, OMFH fluorogenic substrate, fluorescence endpoint; 360,000 tested, 0.67% active; AID 602261; inhibition, % at 15 µM;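 active = compounds whose normalised, plate-corrected inhibition of enzyme fluorescence in the single-dose primary screen is 50% or more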;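 also: 0% = DMSO with enzyme and 100% = substrate without enzyme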
MPTP inh = permeability transition pore inhibition. isolated mouse mitochondria, Ca2+ swelling absorbance, 30 min. inhibition, % at 10 µM. 360,000 tested, 1.4% active;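 active = inhibition of 50% or more, scaled per plate between neutral and stimulator controls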;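 also: 0% = DMSO wells given calcium and 100% = 1 mM EGTA wells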
SUMO Mot1 rescue = SUMOylation pathway inhibition by Mot1-301 growth rescue; S. cerevisiae Mot1-301 growth rescue, ATP luminescence, 38.5C; percent above DMSO median, 100 means doubled; AID 2716; 320,000 tested, 1% active; growth rescue, % at 18.8 µM;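 active = every valid replicate shows activation above 250% relative to neutral control wells; inactive = the rest, any valid replicate at or below 250%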;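 also: OY570 slx delta 5 strain wells were the positive control but not used for scaling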
Yeast superoxide = caloric restriction mimetics inhibiting age-related superoxide in yeast | superoxide response (% of plate mean), % at 10 µM | AID 2690 | S. cerevisiae aged cells, superoxide DHE fluorescence; stronger effect = lower value | 330,000 tested, 0.18% active;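 active = superoxide response under a set limit, about three screen SD below normal, cut at about 65% in these data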;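 also: yeast aged for seven days with compound at 30 °C before DHE staining; 100% = average MFI of all compound-treated wells on the plate with controls excluded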
aDG glyco act = increases alpha dystroglycan glycosylation | Pro5-aDG cells, alpha-DG glycosylation AlphaScreen (IIH6); 0% Pro5, 100% B10-LARGE cell signal | activation, % at 10 µM | 360,000 tested, 0.22% active;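 active = activation of at least 8% versus controls, or a plate z-score of at least 8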;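 also: Pro5 are CHO cells carrying HIG-tagged alpha-DG that lacks glycosylation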
Active calls of the source: *; / = no result shown. Most compounds without a hit are left out; they make up all but 3.8% or so of the library.

SMILES	H9c2 protect	FAS TE block	MPTP inh	SUMO Mot1 rescue	Yeast superoxide	aDG glyco act
CCOc1ccc(OCCSc2ccc(S(=O)(=O)N3CCN(C)CC3)cn2)cc1	-9	25	0	295*	92	0
COC(=O)C=C1CCC2C3CCC4=CC(=O)C(Br)CC4(C)C3C(=O)CC12C (configuration not stated)	1	22	-1	/	/	1
CC(/C=C/c1ccc(O)cc1)=NNc1ccccc1	-1	11	0	/	/	0
Oc1ccc(-c2nc3ccc4ccccc4c3c3c2CCC3)cc1O	88*	-4	6	50	73	0
CC(=O)N(CC(C)(C)CC=C(C)C)c1ccccc1	/	/	/	638*	102	/
NS(=O)(=O)c1cccc(NC(=O)COC(=O)Cc2n[nH]c(=O)c3ccccc23)c1	52*	-5	0	-10	90	0
O=C(O)c1cccc(Cn2c(Cl)c(/C=N/NC(=O)c3ccccc3Cl)sc2=O)c1	12	-7	0	-2	95	0
C[C@H](CO)N1C[C@H](C)[C@@H](CN(C)C(=O)Nc2ccc(C(F)(F)F)cc2)Oc2c(NC(=O)Nc3ccc4c(c3)OCO4)cccc2C1=O	6	75*	-2	10	133	0
COc1ccc(CNC(=O)CNS(=O)(=O)c2cccc(C#N)c2)cc1OC	6	-8	-1	10	105	0
COc1ccc(CN2CCOCC2)cc1	12	-7	-3	-5	86	0
CCOC(=O)c1cc(C#N)c(SCC(N)=O)[nH]c1=O	-1	-8	0	-1	85	0
COc1ccc(NC(=O)c2cccn(CC=C(C)C)c2=O)cc1	-2	10	1	331*	99	0
O=[N+]([O-])/C(=C\Nc1ccccc1Cl)S(=O)(=O)c1ccccc1	12	-4	-2	0	105	0
O=C1Nc2ccccc2C(=O)C1(Cl)Cc1ccccc1 (configuration not stated)	52*	4	0	6	87	0
Cc1sc2nc(SCC(=O)N3CCOCC3)[nH]c(=O)c2c1C	61*	-7	-1	-22	99	0
O=C(COc1ccc(Cl)cc1)NCCCNC(=O)c1cnccn1	3	-3	1	-6	98	0
COc1cc(/C=C/C(=O)OCC(=O)N2c3ccccc3NC(=O)C2(C)C)cc(OC)c1OC	76*	0	-3	2	105	-1
CCCN(CC(=O)Nc1ccccc1OC)C(=O)CSC(=S)N1CCCC1	2	-5	-1	6	95	0
O=C(Nc1nnc(-c2ccccc2)o1)c1ccc(Cl)cc1	29	-4	-2	/	152	0
COc1ccc(NC(=O)CN2C(=O)NC(C)(c3ccccc3)C2=O)c(OC)c1 (configuration not stated)	0	-3	-2	-4	91	0
CC(C(=O)N1c2ccc(F)cc2CCC1C)N1C(=O)c2ccccc2C1=O (configuration not stated)	-4	-3	3	262*	108	0
CC(C)CC(=O)Nc1ccc2c3c(cccc13)CC2	0	-11	0	389*	92	0
Cc1ccc(SCCNC(=O)/C=C/c2cccc([N+](=O)[O-])c2)cc1	-6	46	16	26	97	0
CCc1nc(SCC(=O)c2ccc3c(c2)OCCO3)c2ccccc2n1	17	21	4	-4	89	0
O=C1c2ccccc2C(=O)C1c1ccc(O)cc1	-2	0	4	3	104	0
SMILES	H9c2 protect	FAS TE block	MPTP inh	SUMO Mot1 rescue	Yeast superoxide	aDG glyco act
Cc1cc(NC(=O)c2ccccc2)n(-c2nc3ccccc3[nH]2)n1	1	-4	0	-18	107	0
CCCCCCc1c(C)c2ccc(OCC(=O)N[C@@H](Cc3ccccc3)C(=O)O)cc2oc1=O	-2	3	-2	522*	95	0
O=C(Nc1cc(S(=O)(=O)N2CCOCC2)ccc1Cl)C(=O)c1c(-c2ccccc2)cc2ccccn12	3	76*	4	-16	116	0
CCOC(=O)Cc1csc(NC(=O)Nc2cccc(OC)c2)n1	-2	1	10	47	59*	0
Cc1sc2nc(COC(=O)c3ccc(O)cc3)[nH]c(=O)c2c1C	27	2	5	-12	91	0
Cc1ccc(Sc2ccc(S(=O)(=O)Nc3ccc(CC(=O)O)cc3)cc2)cc1C	-4	4	-2	-11	102	0
Cc1nn(-c2ccccc2)c(Cl)c1/C=N/NC(=O)c1cccc(S(=O)(=O)N2CCCC2)c1	-4	4	11	7	100	1
CC(C(=O)N(C)Cc1ccccc1)N1CCN(C/C=C/c2ccccc2)CC1 (configuration not stated)	4	-2	2	282*	111	0
COc1ccc(/C=N\Nc2ccccc2[N+](=O)[O-])c(C(=O)O)c1OC	-1	2	4	974*	102	0
COc1ccc(NCc2cc3cc(OC)ccc3[nH]c2=O)cc1	99*	-12	1	-10	88	0
COC(=O)C(Sc1ccc(Cl)cc1)C1SC(=S)N(Cc2ccccc2)C1=O (configuration not stated)	-2	9	-4	/	/	0
O=S(=O)(/C=C/c1ccccc1)NC1CCCCCCC1	-9	18	1	328*	108	0
COc1ccccc1NC(=O)COc1ccc(/C=N/NC(=O)c2cccnc2)cc1	51*	-4	1	-16	109	0
Cc1cccc(-c2nnc(SCc3cc(=O)[nH]c4ccccc34)n2C)c1	9	-11	2	-17	109	0
COc1ccc2cc3cc(C(=O)NCCc4ccc(OC)c(OC)c4)oc3nc2c1	87*	2	-2	333	97	0
CN(CCc1ccccc1)C(=O)c1cccc(NC(=O)Cc2cccc(NC(=O)C3CCCN(S(=O)(=O)c4cccc([N+](=O)[O-])c4)C3)c2)c1 (configuration not stated)	2	48	0	/	/	0
O=C(CCc1nc2ccccc2[nH]c1=O)OCC(=O)N1CCc2ccccc21	8	3	0	-13	81	0
O=c1[nH]c(COc2ccc(Br)cc2Cl)nc2ccccc12	-4	5	1	1	108	0

Screening results deposited in PubChem by several laboratories.
